# Compound activity as filed in PubChem.
# Compounds with a hit are over-represented: about 19% of the library has one in this group of screens.
# HT1080NT lethal: kills 2HG-producing HT-1080-NT fibrosarcoma cells; HT-1080-NT fibrosarcoma viability, CellTiter-Glo ATP luminescence, 48 h; 360,000 compounds, 1.6% hits; Potency, µM (doses to about 46.1 µM), usual class: cytotoxic;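 further: NT is the 2HG producing partner of a matched IDH1 knockdown line; nearly all actives have a fitted effect of over 55% in size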
#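 A 48-hour cytotoxicity screen used HT-1080-NT cells plated 2 hours before compound delivery. ATP-based CellTiter-Glo luminescence measured viability, normalized to DMSO and no-cell controls.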
# KB-3-1 tox: KB-3-1 parental cell cytotoxicity; KB-3-1 viability, CellTiter-Glo ATP luminescence, 72 h; Potency, µM (highest dose often 46.1 µM), hits mostly cytotoxic; 400,000 compounds, 1.4% hits; further: nearly all actives have a fitted effect of over 60% in size
#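 Cells are dispensed, compounds pinned in, plates held at 37 °C for 72 h, then CellTiter-Glo is added and luminescence read after 10 minutes. Cell line: parental KB-3-1 in phenol-red-free DMEM, 10% FBS.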
# TDP1 cell noCPT: qHTS for Inhibitors of human tyrosyl-DNA phosphodiesterase 1 (TDP1): qHTS in cells in absence of CPT. DT40 Tdp1-/- hTDP1 cells, no CPT, ATP luminescence, 48 h. Potency, µM (titrated, usually from 46.2 µM), usual class: inhibitors. 420,000 compounds, 15% hits; further: nearly all actives have a fitted effect of over 55% in size
#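 Luminescent ATP content (CellTiter-Glo) served as the growth readout. Knockout chicken DT40 cells expressing human TDP1 were exposed to compounds without camptothecin for a minimum 48 hr at 37 °C.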
# KB-V1 MDR tox: kills drug-selected multidrug resistant KB-V1 cells. KB-V1 MDR cells viability, CellTiter-Glo, 72 h. Potency, µM (highest dose often 46.1 µM), usual class: cytotoxic. 400,000 compounds, 3.4% hits. AID 1347076; further: nearly all actives have a fitted effect of over 60% in size
#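 Luminescent ATP read-out (CellTiter-Glo, 10 min) measures survival of drug-selected KB-V1 MDR cells after 72 h, 37 degrees C compound exposure. Medium: phenol-red-free DMEM, 10% FBS. Values from fitted concentration-response curves.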
# HT1080 IDH1KD tx: kills HT-1080 cells with IDH1 knockdown | HT-1080 IDH1 knockdown viability, ATP luminescence, 48 h | Potency, µM (doses to about 46.1 µM), most hits filed as cytotoxic | 360,000 compounds, 2% hits
#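 In this qHTS, HT-1080 cells depleted of IDH1 are exposed for 48 h at 37 °C to compound titrations. Toxicity is scored from CellTiter-Glo luminescence, with DMSO as full viability and medium alone as none.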
# TDP1 cell CPT: growth inhibition of DT40 Tdp1-/-;hTDP1 cells with camptothecin (screen for TDP1 inhibitors). chicken DT40 Tdp1-/-;hTDP1 cells + 20 nM CPT, ATP luminescence, 48 h. Potency, µM (highest dose often 46.2 µM), hits mostly inhibitors. 420,000 compounds, 12% hits; further: nearly all actives have a fitted effect of over 55% in size
#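 Cell growth measured by CellTiter-Glo luminescence after a minimum 48 h, 37 C compound exposure with 20 nM CPT in Tdp1-knockout DT40 cells stably expressing hTDP1, seeded 400/well; qHTS titration format.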
# Hits are given with their value; 0 = inactive; ? = inconclusive; - = not tested or not shown; ! = repeats disagree; [ ] = remark or other dose. The call rests on the fitted dose curve; in most records, active means well fitted curve in the direction sought with a large enough effect; inconclusive means small, poorly fitted or top-dose-only effect, or another doubt; inactive means no such curve, though single readings can be large; an effect the other way counts as inactive or inconclusive.
SMILES,HT1080NT lethal,KB-3-1 tox,TDP1 cell noCPT,KB-V1 MDR tox,HT1080 IDH1KD tx,TDP1 cell CPT
O=C1COc2ccc(C(=O)COC(=O)Cc3ccccc3)cc2N1,0,0,0,0,0,0
C[C@]12CCC3C(CC[C@H]4C[C@H](O)CC[C@]34C)C1[C@@H](O)[C@@H](O)[C@@H]2O (stereo not given in full),0,0,0,0,0,0
CCN(CC)CCCNC(=O)c1c(O)c2ccccc2n(Cc2ccccc2)c1=O,0,?,23.1µM,?,0,18.4µM
CCOc1ccc(-c2cc(C)[n+](CCO)c(-c3ccc(OCC)cc3)c2)cc1,?,0,0.651µM,0,?,1.46µM
COC(=O)C1=C(c2ccc(S(C)(=O)=O)cc2)C[C@@H]2CC[C@H]1N2C(=O)N1CCCC1,0,0,0,0,0,0
Cc1ccc(S(=O)(=O)N(C)C[C@H]2Oc3c(NC(=O)Nc4cccc5ccccc45)cccc3C(=O)N([C@@H](C)CO)C[C@@H]2C)cc1,0,?,?,0,?,16.4µM
O=C1NC(=O)C(=Cc2ccc(Oc3ccc([N+](=O)[O-])cc3)cc2)C(=O)N1,0,0,?,0,0,?
COC(=O)c1cn(CCOc2ccccc2)c2ccccc12,0,0,?,?,0[9.24 µM],?
CCOc1cc2c(cc1OCC)-n1cccc1C(c1ccccc1F)NC2 (stereo not given),?,0,18.4µM,0,0,?
CN1C(=O)C(=Cc2ccccc2OCc2ccccc2Cl)C(=O)N(C)C1=O,16.4µM,?,?,0,16.4µM,?
Clc1cccc(C2NCc3ccccc3-n3cccc32)c1 (stereo not given),0,0,?,0,0,?
Cc1ccc(S(=O)(=O)N(C)C[C@@H]2Oc3ncc(Br)cc3C(=O)N([C@H](C)CO)C[C@H]2C)cc1,0,0,9.2µM,0,0,?
CC(=O)c1ccc2c(c1)C1C(Cl)C(Sc3ccccc3[N+](=O)[O-])CC1C(C(=O)O)N2 (stereo not given),0,0,?,10.3µM,0,?
Cc1ccccc1CN1C(=O)C(C)N=C(c2ccccc2)c2ccccc21 (stereo not given),-,-,18.4µM,-,-,?
COc1ccc(C2NCc3ccccc3-n3cccc32)cc1 (stereo not given),0,0,?,0,0,?
CCC(=NCc1cc(OC)cc(OC)c1)c1c(O)n(C)c(=O)n(C)c1=O,0,?,8.91µM,7.31µM,0,10µM
C[C@@H]1CN([C@@H](C)CO)C(=O)CCCn2cc(nn2)CO[C@H]1CN(C)C(=O)Oc1ccc2ccccc2c1,0,0,0,0,0,0
Cc1ccc(S(=O)(=O)N(C)C[C@H]2Oc3cc(Br)ccc3S(=O)(=O)N([C@H](C)CO)C[C@H]2C)cc1,0,?,29.1µM,?,0,?
COc1ccc(CC(C)NCCC(c2ccccc2)c2ccccc2)cc1 (stereo not given),0,0,16.4µM,?,0,13µM
O=P(OC1CCCCC1)(OC1CCCCC1)C(O)c1c(Cl)cccc1Cl (stereo not given),0,?,?,18µM,0,?
CCc1cc(=O)oc2cc(OCC(=O)N3C[C@H]4C[C@@H](C3)c3cccc(=O)n3C4)ccc12,0,0,0,?,0,0
CCCCn1c(=O)c(C(=O)Nc2ccccc2C)c(O)c2ccccc21,0,0,9.2µM,0,0,8.2µM
Cc1ccc(C(=O)Nc2ccc(Cl)cc2C(=O)c2ccccc2)cc1,0,0,0,20.6µM,0,0
O=C(Nc1ccc(N2CCOCC2)cc1)C1CCN(S(=O)(=O)c2cccc(C(F)(F)F)c2)CC1,0,0,?,?,0,?
CCC1(Cc2ccccc2)C(=O)NC(=S)N(C)C1=O (stereo not given),0,0,0,?,0,0
SMILES,HT1080NT lethal,KB-3-1 tox,TDP1 cell noCPT,KB-V1 MDR tox,HT1080 IDH1KD tx,TDP1 cell CPT
COc1ccc(-c2nc(SCC(=O)NC(C)CCc3ccccc3)n[nH]2)cc1 (stereo not given),-,-,11.6µM,-,-,11.6µM
c1ccc(CN2CCNCC2)cc1,-,-,0,-,-,0
COC(=O)[C@@H]1N=C(c2ccc(OC)cc2)O[C@]12C(=O)N(Cc1ccc(OC)cc1)c1ccccc12,0,?,?,23.1µM,?,18.4µM
COc1ccc(-c2nn3c(=O)cc(CN4CCN(C(=O)COc5ccc(F)cc5)CC4)nc3s2)cc1,-,0,?,0,-,0
CCCNC(=O)N1[C@H]2CC[C@@H]1C(C(=O)OC)=C(c1cccc(Cl)c1)C2,?,0,?,0,0,?
NCCc1c[nH]c2ccc(OCc3ccccc3)cc12,0,0,0,0,0,0
COc1ccc(C(=O)CC(c2ccc3c(c2)OCO3)c2c(O)c3ccccc3oc2=O)cc1OC (stereo not given),0,0,?,0,0,0
